Assay results published in ChEMBL document CHEMBL3433997, “St. Jude Leishmania screening dataset” (2016).

Target: Hexose transporter 1 (Plasmodium falciparum) (UniProt O97467)
Assay: ST_JUDE_LEISH: Cytotoxicity at 2uM final concentration against transgenic Leishmania Mexicana promastigotes LmPfHT that are glucose transport deficient and complemented with the Plasmodium falciparum hexose transporter. Activity is measured by DNA content using SYBR green in vitro
Type: functional

First: COc1cc(NC(=O)N2CCc3ccc(OCCC4CCCN4C)cc32)cc(C(F)(F)F)c1 (stereo not given)
Second: COc1cc(C(=O)Nc2nc3ccccc3[nH]2)ccc1OCC(=O)Nc1cccc(C(F)(F)F)c1
The inhibition of the first is lower: 0.15% for the first, 2.67% for the second.

Going from N=C(N)Nc1nc(-c2ccc(NC(=O)Nc3cccc(-c4csc(NC(=N)N)n4)c3)cc2)cs1 to CCOC(=O)c1ccc(NC(=O)Nc2ccc(-c3cccc(-c4nc5cccc(C)c5[nH]4)c3)cc2)cc1, the inhibition falls from 0% to -0.4%.

First: O=C(NCCN1CCCCC1)c1cc2cc(-c3ccccc3)ccc2n1S(=O)(=O)c1ccccc1
Second: O=C(NCCCCN1CCC(C(c2ccccc2)c2ccccc2)CC1)c1ccc(NC(=O)c2ccc(Cl)cc2)cc1
The inhibition of the first is higher: 74.7% for the first, -0.4% for the second.

First: Cc1ccc(NC(=O)c2cccc(CN3CCCN(Cc4cccc(O)c4)CC3)c2)cc1F
Second: COc1ccc(CN2CCN(CC(=O)Nc3cc(Cl)ccc3-n3cncn3)CC2)cc1F
The inhibition of the first is higher: 8.09% for the first, 1.82% for the second.

Going from O=c1cc(NCCCNC2CCc3ccc(Cl)cc32)[nH]c2ccccc12 (stereo not given) to O=C(N[C@@H](Cc1ccccc1)[C@H](O)CNC1CCCc2ccccc21)c1cc(C2CCCC2)cc(N2CCCC2=O)c1 (stereo not given in full), the inhibition rises from -0.73% to 0.77%.

Compared with CC(Oc1ccc(NC(=O)c2cccs2)cc1)C(=O)c1ccc(Cl)cc1 (stereo not given), COc1cc(C(C)C)ccc1C1CCN(CCCCNC(=O)c2ccc(NC(=O)c3ccc(Cl)cc3)cc2)CC1 is lower in inhibition: 10% for the first, 6.6% for the second.

First: O=[N+]([O-])c1ccc(Nc2nc(N/N=C/c3cccc(O)c3)nc(N3CCCC3)n2)cc1
Second: Cc1ccc2nc(C)cc(N/N=C/c3ccc([N+](=O)[O-])o3)c2c1
The inhibition of the first is lower: 3.1% for the first, 12.8% for the second.

First: COC(=O)c1ccc(NC(=O)c2ccc(CCN3CCC(c4nc(COCC(F)(F)F)c(-c5ccc(F)cc5)o4)CC3)cc2)cc1
Second: COc1cc2c(c(Cl)c1OC)CCN(Cc1ccccc1)CC2c1ccc(NC(=O)C(F)(F)F)cc1 (stereo not given)
The inhibition of the first is higher: 3.11% for the first, 2.68% for the second.

First: Cc1cccc2nc(-c3ccc(-c4cccc(CNCc5cccc(N)c5)c4)cc3)[nH]c12
Second: Nc1ccc(-c2nc3cc(Oc4ccc5[nH]c(-c6ccc(N)cc6)nc5c4)ccc3[nH]2)cc1
The inhibition of the first is higher: 2.16% for the first, 0.6% for the second.

Compared with CN(C)c1ccc(C=C2SC(=O)N=C2Nc2ccccc2)cc1, CN(C)c1ccc(OCCCCCCOc2ccccc2)cc1 is higher in inhibition: 0.09% for the first, 1.77% for the second.

Compared with Clc1cc(Cl)cc(Nc2ccnc(Nc3cc(Cl)cc(Cl)c3)n2)c1, CN(C)CCNC(=O)c1ccc(-c2cnc3ccc(NCc4ccc(Cl)c(Cl)c4)nn23)cc1 is lower in inhibition: 2.75% for the first, -1.29% for the second.

First: CN(C)c1ccc2c(c1)Sc1cc(N(C)C)ccc1N2C(=O)c1cccc(C(=O)O)c1
Second: Cc1[nH]cnc1-c1cccc(NC(=O)c2cc3ccccc3s2)c1
The inhibition of the first is higher: -0.19% for the first, -1.53% for the second.

First: Clc1ccc(OCc2ccccc2)c(Cc2ccc(-c3nc4cnccc4[nH]3)o2)c1
Second: NC1CCN(Cc2cccc(-c3csc(-c4nc5ccccc5[nH]4)c3)c2)C1 (stereo not given)
The inhibition of the first is higher: 2.01% for the first, 1.55% for the second.

Compared with CSc1ccc(CN2CCC(NC(=O)c3ccc(-c4cccc(Cl)c4)s3)CC2)cc1, CN1CCC(NCc2ccc(-c3ccc(Cl)cc3)cc2)CC1 is higher in inhibition: 6.28% for the first, 8.78% for the second.

Going from CS(=O)(=O)c1ccc2c(c1)CCN(CCC1CCC(NC(=O)c3cc4cccc(Br)c4[nH]3)CC1)CC2 (stereo not given) to O=C(Nc1cc(F)cc(F)c1)N1CCOC(CCN2CCC3(CCc4ccccc43)CC2)(c2ccc(Cl)c(Cl)c2)C1 (stereo not given), the inhibition rises from 2.78% to 3.01%.

First: CCCCNCc1ccc(-c2nc(CN(CCCn3ccnc3)C(=O)C3COc4ccccc4O3)cs2)cc1 (stereo not given)
Second: CN(CCCNCc1ccc2ccccc2c1)CCCNCc1ccc2ccccc2c1
The inhibition of the first is lower: 4.78% for the first, 13.7% for the second.

Going from COc1cc(Cc2cnc(N)nc2N)cc(OCCn2ccccc2=O)c1OC to Cc1ccc(C)c(Cn2ccc3nc(N)nc(N)c32)c1, the inhibition falls from 2.33% to 1.94%.

First: CCOC(=O)c1nc(-c2ccc(-c3ccccc3)cc2)[nH]c1N
Second: CS(=O)(=O)c1cccc(-c2cnc(N)c3cc(-c4cccc(F)c4)ccc23)c1
The inhibition of the first is higher: 2.89% for the first, 1.63% for the second.

Compared with COc1ccc2ncc(C#N)c(CCN3C4CCC3CC(NCc3ccc5c(n3)NC(=O)CS5)C4)c2c1 (stereo not given), Fc1cccc(COc2ccc(Nc3ncnc4sc(C#C[C@H]5CCCN5)cc34)cc2F)c1 is lower in inhibition: 4.33% for the first, 2.54% for the second.

Compared with CC(C)(C)c1ccc(NC(=O)N[C@@H]2CCN(c3ccnc4ccccc34)C2)cc1, c1ccn2c(Sc3ncnc4sccc34)ncc2c1 is lower in inhibition: -0.25% for the first, -1.87% for the second.
